# In the supplement of paper PMC11417369:
# ± gives the standard deviation of the averaged measurements. The full ranking holds about 25,000 sequences; the median of “ln(normalized median fluorescence intensity)” is about 8.6, and the highest 2% start at about 10. The full list was thinned out, with the highest values kept by preference.
# System: PfAP2-EXP AP2 domain (GST-tagged)
# Test: gcPBM binding intensity (ln(normalized median fluorescence intensity)); higher = stronger DNA binding
# Outline: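 Binding intensity is defined as the maximum Masliner-normalised natural-log median intensity across replicate spots for either probe orientation. It was measured on an Agilent 4 × 180k array of primer-extended double-stranded 36-bp intergenic genomic probes and negative controls, to which GST-tagged P. falciparum DNA-binding domains made in E. coli were applied for 1 h in 1× PBS with 1% milk, 0.2 mg/ml BSA, 0.5% salmon testes DNA and 0.03% Triton X-100. Detection was by Alexa488 anti-GST antibody and scanning at 488 nm.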
row,Sequence,gcPBM binding intensity (ln)
1,TATATACTCAAACACACACACACATACACAGACATA [CACACA_site5025],8.77 ± 0.57
2,ATCATGTTATATACATGTACATATATATATATATAT [XGTACX_site1329],10.2 ± 0.3
3,TTCTATATATTTGGAAGTACATTATATTTATTTTTT [XGTACX_site3172],8.44 ± 0.33
4,TATATATATATATGTACACACATATATACCTTTCAT [CACACA_site2679],10.1 ± 0.27
5,CAAAATATTTAAAAAAGTACTTAAAATAAATTCAAA [XGTACX_site6866],8.48 ± 0.38
6,CCCCCCCACGGACACACACACATACATACCACATAT [CACACA_site5303],10.3 ± 0.19
7,TATATATATTTATGTACACACACACCGATAAATAAA [CACACA_site4404],8.91 ± 0.48
8,CTTAAGTAAAATTAAAGTACATGGACAAAAAATATA [XGTACX_site7900],8.87 ± 0.28
9,TATTTAAAACTATACACATGCATTATATAAAGATAT [TGCATGCA_site702],8.79 ± 0.4
10,AATAATATACCTCTTGTGCACATATTAAAAGTTCAT [GTGCAC_site9536],8.97 ± 0.22
11,TATACATACATACATACACACACACCGATATATACA [CACACA_site8184],8.78 ± 0.42
12,TAATACCATAACAAGTGTACATAAATAATTATTGTA [XGTACX_site4949],8.8 ± 0.44
13,AAACATATATACATATGTACATATATACATATATGT [XGTACX_site5779],8.4 ± 0.26
14,CTTTTAAATTATTTTTGTACATAATTATATATATAT [XGTACX_site4128],9.4 ± 0.32
15,CCAATACATAGAAACTGTACATTATGCATTATACAC [XGTACX_site3531],8.79 ± 0.28
16,AAGGAATAATATAAAACACACACATAAATATAAATA [CACACA_site9115],8.68 ± 0.26
17,AATATATATATATGTGCACACATATATAATATGTAT [CACACA_site716],8.53 ± 0.28
18,AAAATATATACAATATGTACATATATATATATATAT [XGTACX_site1898],9.96 ± 0.35
19,TATGTAATGTTTACAACACACAAATTATAAATACAA [CACACA_site1771],8.38 ± 0.4
20,GTACAAAAAAAAATAAAATACATATATATATATATA [GTGCAC_negctrl_site364],10.1 ± 0.41
21,ATAATCTGACAAATGTGTACACATATATATATATAT [XGTACX_site2379],10.3 ± 0.34
22,AAAAAAAAAAGAAACACACACATATATATATATAAT [CACACA_site5052],8.61 ± 0.52
23,CATATGTATTTATTCACACATATATATATATATATA [CACACA_site4207],10.2 ± 0.4
24,ACAAAATAAAACATCTGTACATATTATTATTATAAG [XGTACX_site4802],8.34 ± 0.35
25,GTGAAATTATATTTTTGTACATATATTATATATTAT [XGTACX_site3387],8.52 ± 0.32

row,Sequence,gcPBM binding intensity (ln)
1,AACACTTCTTATTTATGTACTTAATTCCCAACGGAA [XGTACX_site4818],8.87 ± 0.46
2,TATACATTTATGTACACACACATATAGGTATATTTA [CACACA_site7408],8.47 ± 0.099
3,AATGATTTTGATTAACGTACGTACAAATATATATAT [XGTACX_site6604],9.31 ± 0.057
4,TATATGTAAATGGACACACACATATATATATATATA [CACACA_site3659],10.1 ± 0.36
5,GTTTCCTTAATATTCACACACATATATATAATATAT [CACACA_site1856],8.95 ± 0.33
6,AAAAAAAAAAAAGAAAAATATATATATAAATAAATA [GTGCAC_negctrl_site569],8.29 ± 0.67
7,ATATATATATATATATGTACTTATTAAGATTAAAAA [XGTACX_site61],10.2 ± 0.2
8,AATTATATACATAAGTGTACATAATATATAAACATA [XGTACX_site793],8.31 ± 0.28
9,TATATACATAAAATTTGTACATATATATATATATAT [XGTACX_site3214],10.1 ± 0.51
10,GAATATTAAACAAACACACACACATATATTTATATA [CACACA_site7563],8.63 ± 0.42
11,CTTTTTTTTTTGGGGGTGCATGCAAGACATATATTT [GTGCAC_site9660],10.51 ± 0.028
12,GTTACATACAGATACACACACATATATATATATATA [CACACA_site4652],10.2 ± 0.15
13,CATATACACCAACACACACACACACCCACAAAAAAA [CACACA_site496],8.53 ± 0.4
14,TATTTTTTTTTTATATGTACATAATTTCAAATAAAT [XGTACX_site7747],8.62 ± 0.48
15,TTTTTTTGCTCTTTTTATATATATATATATATATAT [GTGCAC_negctrl_site70],10.2 ± 0.46
16,GTATATATTTTTATTTAATAATTTGTTTATTTATTC [CACACA_negctrl_site647],8.56 ± 0.22
17,ATATATATATATATATGTACATAGAGAAGTATCTTT [XGTACX_site4737],10.4 ± 0.17
18,ATATATATATATATATGTACATATGTTAGGATCAAA [XGTACX_site8626],10.2 ± 0.33
19,CGCATGCAATGTTAATGTACATATATATATATATGT [XGTACX_site3316],9.395 ± 0.049
20,ATTTTTATAGAATGAACACACATATTATAGCATTTA [CACACA_site6842],8.45 ± 0.38
21,AAAAAAAAAAAAAAATGTACATATATATAAATATAT [XGTACX_site6768],8.34 ± 0.4
22,CAATTCAATATATATACACACACACTATTAATAATT [CACACA_site9256],8.52 ± 0.41
23,TTTTTTTTGTATTAATGTACATATAACTTTTTTTTT [XGTACX_site7903],8.48 ± 0.47
24,TTTGCAACATATAAAAGTACAAATAATATATTTATT [XGTACX_site890],8.41 ± 0.43
25,ATAATAAAAATATATACATGCATTATTATATATATA [TGCATGCA_site799],8.97 ± 0.16

row,Sequence,gcPBM binding intensity (ln)
1,TACAAAAGCGATACGGCACACATTTCCTGTTTAAAT [CACACA_site2746],8.74 ± 0.33
2,ATTTAAAACAAAAGTAGTACGTCTAATAAATTCAAC [XGTACX_site4344],8.45 ± 0.34
3,GTTAATATACTTAATACACACACGAATATATATAAA [CACACA_site1181],8.69 ± 0.35
4,AGTATACAGATATATACACACATATATATATATATA [CACACA_site4323],10 ± 0.41
5,AGTATACTCGGACACACACACACATATATATATATA [CACACA_site5031],10.3 ± 0.2
6,GTAAGTTGTGCATTCACACACATATATATATATATA [CACACA_site3303],10.2 ± 0.28
7,GCACATCTATATGAAACACACATGGAAACATCTCTT [CACACA_site7793],8.47 ± 0.35
8,ATCTATGAAAAAGGTACATGCAATAAAGAAACATAT [TGCATGCA_site805],9.54 ± 0.45
9,CTATTATAATATTTTACACACCATGTAAGATATATA [CACACA_site7492],8.46 ± 0.35
10,TATTATAGTATATATTGTACATATATATATTTTTTA [XGTACX_site8831],8.35 ± 0.37
11,TCCATATTTGTTCACACACACACATATTTATATATA [CACACA_site3570],8.84 ± 0.42
12,TCTTTTAAACAGTACACACACACATATATATATATA [CACACA_site924],10.3 ± 0.22
13,ATAAAAATGGTGTTAACACACACATATATATATATA [CACACA_site8089],10.1 ± 0.38
14,CATTATTATTAACATACACACGTGTTAAATACACCC [CACACA_site6118],8.91 ± 0.6
15,TATATATATATATATGCATGCCATATGATATATATA [TGCATGCA_site109],10.3 ± 0.27
16,TTAATATATTTTAAAAGTACATAATATTATTTTTTA [XGTACX_site3642],8.04 ± 0.26
17,ACATACACATATACATGTACATATATATATATATAT [XGTACX_site5082],10.2 ± 0.2
18,TAATTAATAATAATATGTACATATTAATATATTATT [XGTACX_site6900],8.29 ± 0.24
19,ACATACATATATATACGTACATATATATTTATATAT [XGTACX_site5799],8.75 ± 0.34
20,GTATTTTTAAATGACACACACATATATAAATATGTA [CACACA_site6880],8.38 ± 0.31
21,TATATATATATATATATACACACTATATAATTCAAA [CACACA_site1023],10.2 ± 0.44
22,TAATTATTTTCGGTACGTACTAATGTATATATAATT [XGTACX_site3895],8.67 ± 0.42
23,ATTTTGTTATGAAACACACACATATATATATATATA [CACACA_site3650],10.2 ± 0.18
24,CCCCCCGTGTTATATACACACATAATCAAATAAAAT [CACACA_site4111],10.9 ± 0.078
25,TCACACATATATTCATGTACATATTAATATTTCCAT [XGTACX_site5387],8.85 ± 0.44

row,Sequence,gcPBM binding intensity (ln)
1,TTACTACTATATTATACACACATATATTTATTTATA [CACACA_site7274],8.7 ± 0.4
2,TTTTATTCCTATTTATTTATATTTTTGTCTTATATC [CACACA_negctrl_site125],8.8 ± 0.43
3,TACATATTTATATACACACACACACGGATATTTATA [CACACA_site7239],8.94 ± 0.28
4,AAAAAAAAAAAATTCACACACATATAAAAAATTAAG [CACACA_site728],8.39 ± 0.45
5,CAAGGAACCGGACACACACACATAAATGTATTTATA [CACACA_site4574],8.46 ± 0.5
6,CTAAAATACGGACACACACACACATATATATATATA [CACACA_site6138],10.3 ± 0.15
7,AAGGATCACCCACAAACACACATATATATATATATA [CACACA_site559],10.4 ± 0.16
8,GTATAATATTCATATTCACACATTAAAATATATTTA [CACACA_site4879],8.49 ± 0.49
9,GTAATATATACAAAATGTACAAAACAATAACATGAT [XGTACX_site8575],8.8 ± 0.39
10,ATAAATATATATATAGTGCATATAAGCCACCTTCAA [GTGCAC_site9628],8.86 ± 0.014
11,TTATATAAAACATTAACACACAAAGAAAAAAAATTA [CACACA_site1793],8.57 ± 0.47
12,TATAAAAATAAAAAAAGTACACATAAAAATATATAT [XGTACX_site5189],8.77 ± 0.33
13,ATATATATATATATATGTACATAATGCATATAATAT [XGTACX_site6142],10.2 ± 0.56
14,TGGTAAATTTACCGTTGTACATTCATTTATAACATT [XGTACX_site8910],8.68 ± 0.42
15,TTTAATAAATAAATAAATAAAATATATTAAAAACCA [CACACA_negctrl_site80],8.38 ± 0.36
16,TACTTTATATAAAGATCAAAAAATAAATAATTATAA [TGCATGCA_negctrl_site446],8.45 ± 0.21
17,ATATTTACCACTGTATGTACATATATAAAATATATC [XGTACX_site6373],8.81 ± 0.18
18,TATATATATAAATACACACACACATATATATATATA [CACACA_site4585],10 ± 0.16
19,TTCAAAATAAAAAATTCACACACATATATATATATA [CACACA_site8653],10 ± 0.45
20,TATTTGTTGTGAGTCACACATATATATATATATATA [CACACA_site4240],10.3 ± 0.42
21,TATATATATATACATACATGCATATATATATATATA [TGCATGCA_site513],10.2 ± 0.54
22,TAAATAAATAAAAAAACACACATATATATATATATA [CACACA_site4029],10.2 ± 0.32
